PubChem BioAssay (NCI)
This is part of a sample that, as a whole, favours compounds with a hit. Of some 79,000 tested, about 15% had one in any assay. Calls of active or inactive are those of the source. Rule as the data show it: active = growth inhibition above about 70%; inactive = the rest.

Key:
[1] = NCI Yeast Anticancer Drug Screen. Data for the mlh1 strain (AID 171);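 also: 0% = growth of vehicle-treated control cultures of the same strain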; settings: S. cerevisiae mlh1 strain growth inhibition, active compounds read high
How it was run: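 Compounds are applied to a genetically altered yeast strain, and its growth is compared with that of vehicle-treated cultures to give percent inhibition.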

[2] = NCI Yeast Anticancer Drug Screen. Data for the sgs1 strain (AID 173);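 also: 0% = growth of vehicle-only control cultures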; settings: S. cerevisiae sgs1 mutant, active compounds read high
How it was run: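 Compounds applied to genetically altered yeast; growth compared with vehicle-treated cultures to give % inhibition.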

[3] = NCI Yeast Anticancer Drug Screen. Data for the mlh1 rad18 strain (AID 175); settings: S. cerevisiae mlh1 rad18 strain growth inhibition, active compounds read high
How it was run: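 Cells of a genetically altered yeast strain, deficient in DNA damage repair, were treated with compound. Their growth was then compared with that of vehicle-treated cultures to give inhibition.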

[4] = NCI Yeast Anticancer Drug Screen. Data for the rad18 strain (AID 177); settings: S. cerevisiae rad18 mutant growth inhibition, active compounds read high
How it was run: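 Compounds are applied to a repair-deficient yeast strain, and growth is compared with that of vehicle-treated cultures to give percent inhibition.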

[5] = NCI Yeast Anticancer Drug Screen. Data for the wt1 strain (AID 149);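 also: 0% = growth of vehicle-treated wt1 cultures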; settings: S. cerevisiae wt1 strain (SPY 50644) growth inhibition, active compounds read high
How it was run: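 wt1 yeast, compound-treated; % growth inhibition vs vehicle control.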

[6] = NCI Yeast Anticancer Drug Screen. Data for the rad50EPP+ strain (AID 151);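 also: 0% = growth of vehicle-treated control cultures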; settings: S. cerevisiae rad50 mutant strain, active compounds read high
How it was run: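 rad50EPP+ yeast treated with test compounds. Readout: growth vs vehicle control.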

[7] = NCI Yeast Anticancer Drug Screen. Data for the mgt1 strain (AID 153); settings: S. cerevisiae mgt1 mutant growth inhibition, active compounds read high
How it was run: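 Growth inhibition relative to vehicle controls was scored for the mgt1 yeast strain after compound exposure.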

[8] = NCI Yeast Anticancer Drug Screen. Data for the rad50 strain (AID 155);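 also: 0% = growth of vehicle-only cultures of the same strain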; settings: S. cerevisiae rad50 strain growth inhibition, active compounds read high
How it was run: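 Genetically altered yeast (DNA repair pathway); compound treatment; growth inhibition vs vehicle ctrl.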

[9] = NCI Yeast Anticancer Drug Screen. Data for the mec2-1 strain (AID 157); settings: S. cerevisiae mec2-1 strain, active compounds read high
How it was run: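 Growth inhibition is read against vehicle-treated controls after compound exposure of the mec2-1 yeast strain, which is defective in DNA damage repair or cell cycle control.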

[10] = NCI Yeast Anticancer Drug Screen. Data for the rad14 strain (AID 159);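 also: 0% = growth of vehicle-treated control cultures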; settings: S. cerevisiae rad14 strain growth inhibition, active compounds read high
How it was run: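 Test compounds were applied to a repair-deficient yeast strain. Its growth was then compared with that of cultures given vehicle alone, and inhibition was expressed relative to those controls.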

[11] = NCI Yeast Anticancer Drug Screen. Data for the sgs1 mgt1 strain (AID 161);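 also: 0% = growth of cultures given vehicle only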; settings: S. cerevisiae sgs1 mgt1 strain, active compounds read high
How it was run: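 Percent growth inhibition was derived by comparing compound-exposed mutant yeast with vehicle-exposed cultures. The strain carries alterations in DNA damage repair.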

[12] = NCI Yeast Anticancer Drug Screen. Data for the CLN2oe strain (AID 163);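 also: 0% = growth of vehicle-only control cultures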; settings: S. cerevisiae CLN2oe strain, active compounds read high
How it was run: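 Compound-treated yeast; growth vs vehicle ctrl = % inhibition. Genetically altered strain (cell-cycle control).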

[13] = NCI Yeast Anticancer Drug Screen. Data for the cln2 rad14 strain (AID 165);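 also: 0% = growth equal to vehicle treated cultures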; settings: S. cerevisiae cln2 rad14 strain, active compounds read high
How it was run: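 Growth inhibition, relative to vehicle-treated controls, is the read-out. The test organism is a yeast strain with defined genetic alterations, cln2 rad14.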

[14] = NCI Yeast Anticancer Drug Screen. Data for the bub3 strain (AID 167); settings: S. cerevisiae bub3 mutant strain, active compounds read high
How it was run: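 Yeast carrying a defined mutation is treated with each compound, and growth is compared with that of vehicle-exposed cells to give inhibition.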

[15] = NCI Yeast Anticancer Drug Screen. Data for the wt2 strain (AID 169);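 also: 0% = growth of vehicle-treated yeast cultures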; settings: S. cerevisiae wt2 strain growth inhibition, active compounds read high
How it was run: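 Compound exposure of yeast; growth compared with vehicle controls; inhibition reported.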

[16] = at 5.0 µM (retest, dose inferred, filed as 0.5)
[17] = at 50.0 µM (retest, dose inferred, filed as 5.0)

Measured: growth inhibition

CCCN=Cc1cc(Cc2ccc(O)c(C=NCCC)c2)ccc1O
active: [1]; at 3.7 µM 96% | [1]; at 11.0 µM 98% | [1]; at 33.0 µM 98% | [1]; at 100.0 µM 96% | [2]; at 3.7 µM 89% | [2]; at 11.0 µM 98% | [2]; at 33.0 µM 98% | [2]; at 100.0 µM 97% | [3]; [16] 98% | [3]; [17] 99% | [3]; at 50.0 µM 89.3% | [4]; at 3.7 µM 95% | [4]; at 11.0 µM 98% | [4]; at 33.0 µM 99% | [4]; at 100.0 µM 99%
inactive: [1]; at 1.2 µM 60% | [2]; at 1.2 µM 58% | [4]; at 1.2 µM 45%

O=C(C(Cl)=C(N1CCCCC1)N1CCCCC1)C(Cl)Cl
inactive: [5]; at 1.2 µM -2% | [5]; at 3.7 µM 0% | [5]; at 11.0 µM -1% | [5]; at 33.0 µM -1% | [5]; at 100.0 µM 1% | [6]; at 1.2 µM 1% | [6]; at 3.7 µM 1% | [6]; at 11.0 µM 3% | [6]; at 33.0 µM 3% | [6]; at 100.0 µM 5% | [7]; at 1.2 µM -3% | [7]; at 3.7 µM -1% | [7]; at 11.0 µM -4% | [7]; at 33.0 µM -3% | [7]; at 100.0 µM 2% | [8]; at 1.2 µM 3% | [8]; at 3.7 µM 6% | [8]; [16] 69% | [8]; at 11.0 µM -2% | [8]; at 33.0 µM 5% | [8]; at 50.0 µM 64.4% | [8]; at 100.0 µM 3% | [9]; at 1.2 µM 2% | [9]; at 3.7 µM -2% | [9]; [16] 11% | [9]; at 11.0 µM -3% | [9]; at 33.0 µM -6% | [9]; at 100.0 µM -2% | [10]; at 1.2 µM -3% | [10]; at 3.7 µM -1% | [10]; at 11.0 µM 3% | [10]; at 33.0 µM -2% | [10]; at 100.0 µM -1% | [11]; [16] -6% | [12]; at 1.2 µM 2% | [12]; at 3.7 µM 4% | [12]; at 11.0 µM 3% | [12]; at 33.0 µM 1% | [12]; at 100.0 µM 9% | [13]; [16] 7% | [13]; at 50.0 µM 23.9% | [14]; at 1.2 µM -5% | [14]; at 3.7 µM 2% | [14]; [16] -5% | [14]; at 11.0 µM 9% | [14]; at 33.0 µM 4% | [14]; at 50.0 µM 68.1% | [14]; at 100.0 µM 2% | [15]; at 1.2 µM -1% | [15]; at 3.7 µM 1% | [15]; at 11.0 µM 2% | [15]; at 33.0 µM 2% | [15]; at 100.0 µM 2% | [1]; at 1.2 µM -2% | [1]; at 3.7 µM -4% | [1]; at 11.0 µM 2% | [1]; at 33.0 µM 0% | [1]; at 100.0 µM 1% | [2]; at 1.2 µM -50% | [2]; at 3.7 µM -3% | [2]; at 11.0 µM -2% | [2]; at 33.0 µM -4% | [2]; at 100.0 µM -1% | [4]; at 1.2 µM -2% | [4]; at 3.7 µM 1% | [4]; at 11.0 µM -2% | [4]; at 33.0 µM -15% | [4]; at 100.0 µM -1%
active: [8]; [17] 99% | [9]; [17] 99% | [9]; at 50.0 µM 70.7% | [11]; [17] 99% | [11]; at 50.0 µM 85.2% | [13]; [17] 99% | [14]; [17] 99%
